Reference: PubChem BioAssay (NCI)
The panel holds about 79,000 compounds, 15% with a hit somewhere; the sample as a whole holds those more often. Cut-off read from the data, not from the text of the source: active = growth inhibition above about 70%; inactive = the rest.

What was measured:
[1] = NCI Yeast Anticancer Drug Screen. Data for the rad50 strain (AID 155);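 note: 0% = growth of vehicle-only cultures of the same strain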; conditions: S. cerevisiae rad50 strain growth inhibition; at 50.0 µM; active compounds read high
Procedure, shortened: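 Growth of the mutant yeast was measured after compound exposure and referenced to vehicle-treated cultures.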

[2] = NCI Yeast Anticancer Drug Screen. Data for the mec2-1 strain (AID 157); conditions: S. cerevisiae mec2-1 strain, at 50.0 µM, active compounds read high
Procedure, shortened: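 mec2-1 yeast strain, carrying an alteration in DNA damage repair or cell cycle control, was exposed to compounds; growth inhibition was measured relative to vehicle-treated controls.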

[3] = NCI Yeast Anticancer Drug Screen. Data for the sgs1 mgt1 strain (AID 161);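 note: 0% = growth of cultures given vehicle only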; conditions: S. cerevisiae sgs1 mgt1 strain, at 50.0 µM, active compounds read high
Procedure, shortened: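 Compounds are added to genetically altered yeast, and growth is compared with cultures given vehicle alone to give percent inhibition.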

[4] = NCI Yeast Anticancer Drug Screen. Data for the cln2 rad14 strain (AID 165);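 note: 0% = growth equal to vehicle treated cultures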; conditions: S. cerevisiae cln2 rad14 strain, at 50.0 µM, active compounds read high
Procedure, shortened: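 Yeast carrying cln2 and rad14 alterations (cell cycle control and DNA damage repair) were exposed to compounds. Growth inhibition was measured against vehicle-treated controls.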

[5] = NCI Yeast Anticancer Drug Screen. Data for the bub3 strain (AID 167); conditions: S. cerevisiae bub3 mutant strain, at 50.0 µM, active compounds read high
Procedure, shortened: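 Whole-cell yeast assay. The mutant strain was incubated with compounds, and growth inhibition was determined by comparison with vehicle-treated cells.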

[6] = NCI Yeast Anticancer Drug Screen. Data for the mlh1 rad18 strain (AID 175); conditions: S. cerevisiae mlh1 rad18 strain growth inhibition; at 50.0 µM; active compounds read high
Procedure, shortened: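 Growth inhibition of the yeast strain was measured after compound exposure and expressed relative to vehicle-treated controls. The strain carries defined defects in DNA damage repair.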

Measured: growth inhibition

CC1=NN(C(=O)c2ccc(Cl)cc2)C(=O)/C1=C/c1ccco1
inactive: [1] -8.85% | [2] -28.9% | [3] -22.6% | [4] 9.25% | [5] -2.7% | [6] -24.1%

Cc1ccc2cccnc2c1
inactive: [1] 21.9% | [2] -4.6% | [3] -0.95% | [4] 11.2% | [5] 2.85% | [6] 5%

O=C(/C(=C(/Br)I)c1ccccc1)c1ccccc1
inactive: [1] -13.8% | [2] 16% | [3] 26.6% | [4] 14.1% | [5] 42.6% | [6] 28.4%

O=C(Nc1ccn(C2OC(CO)C(O)C2O)c(=O)n1)Nc1ccn(C2OC(CO)C(O)C2O)c(=O)n1 (stereo not given)
inactive: [1] 22.5% | [2] -17.6% | [3] -4.95% | [4] -35.8% | [5] -1.2% | [6] 17.6%

Cc1ccc(O)cc1C=C(Cl)Cl
inactive: [1] 18.6% | [2] 0.25% | [3] 35.6% | [4] 22.8% | [5] -0.3% | [6] 11.4%

CSc1nc2c(N)nc(N)nc2nc1C
inactive: [1] 5.9% | [2] 0.2% | [3] 0.75% | [4] -31.6% | [5] -16.7% | [6] 11.5%

O=C(CCCCC(=O)N1CCOCC1)N1CCOCC1
inactive: [1] -9.3% | [2] -21.9% | [3] -2.45% | [4] -19.6% | [5] 2.1% | [6] -9.4%

COc1ccc(NC(=O)Oc2ccccc2-c2ccccc2)cc1
inactive: [1] 1.1% | [2] 14.3% | [3] -1.7% | [4] -18.1% | [5] -6.7% | [6] -12.3%

COc1ccc(C(C)=O)cc1
inactive: [1] 34.5% | [2] 18.8% | [3] 30.6% | [4] 37.1% | [5] 29.9% | [6] 18.9%

COc1ccc(Cc2ccc(OC)cc2)cc1
inactive: [1] -34.2% | [2] -5.3% | [3] 8.15% | [4] -9.15% | [5] 5.15% | [6] -15%

CNC(=O)N(c1ccccc1)C1CCCCC1
inactive: [1] 15.8% | [2] 13.8% | [3] -2.5% | [4] -65.5% | [5] 9.8% | [6] 1.15%

CC1=CC(C)(C)NC(=S)N1CCO
inactive: [1] 1.95% | [2] -18.6% | [3] 25.3% | [4] 13.4% | [5] 1.15% | [6] 32.3%

C=C1C(C(=O)O)C1C(=O)O (stereo not given)
inactive: [1] 4.2% | [2] -11.8% | [3] 20.4% | [4] 3.6% | [5] 2.9% | [6] -2.25%

NC(CSC(=O)c1ccccc1)C(=O)O (stereo not given)
inactive: [1] -14.2% | [2] -3.45% | [3] -19.8% | [4] -2.55% | [5] -30.2% | [6] -19.9%

C(=C1/NC(c2ccccc2)=Nc2ccccc21)/c1ccccc1
inactive: [1] 24.3% | [2] -0.5% | [3] 10.9% | [4] 37.6% | [5] 4.85% | [6] 29.8%

CCOC(=O)/C=C/c1nc(C(=O)OCC)c(C)c(=O)[nH]1
inactive: [1] -0.55% | [2] 8.3% | [3] 22% | [4] 7% | [5] 1.25% | [6] -24.1%

O=C(Nc1ccccc1-c1ccccc1)c1cccnc1
inactive: [1] 2.65% | [2] 22.6% | [3] 9.2% | [4] 8.1% | [5] -11.2% | [6] 5.45%

CN(C)C/C=C(/c1ccc(Br)cc1)c1cccnc1
inactive: [1] -5.75% | [2] -16% | [3] -3.7% | [4] -20.4% | [5] -12.6% | [6] 1.65%

O=C(NCc1cccnc1)Nc1cccc2c(NC(=O)NCc3cccnc3)cccc12
inactive: [1] -17.1% | [2] -6.3% | [3] 5.8% | [4] 14.5% | [5] -0.05% | [6] 13.9%

O=C(O)c1cccc(-c2nn[nH]n2)c1
inactive: [1] 2.75% | [2] 0.5% | [3] -4.55% | [4] -55% | [5] 0.25% | [6] -2.7%
